Hits are enriched below; roughly 1.9% of the tested compounds scored in any of these assays.
FUS suppressor: rescues growth of FUS-expressing yeast; 390,000 tested, 0.24% active; S. cerevisiae FUS-expressing, growth rescue, OD600, 24 h; Potency, µM (series often up to 76.6 µM), actives largely listed as activators; AID 1347120;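 note: potency is the fitted concentration of half-maximal effect; plate controls were DMSO vehicle for no effect and reference control for full effect; nearly all actives have a fitted effect of over 55% in size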
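Steps: raffinose overnight preculture; dilution to OD 0.005 in 2% galactose minimal medium; compound addition (concentration series); 24hr at 30C, 99% humidity; absorbance read at 600 nm.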
Abeta rescue: restores growth of yeast expressing A-beta42 peptide; yeast expressing A-beta42, growth rescue, OD600, 48 h; response scale: 0% DMSO, 100% iron-clioquinol control; Potency, µM (top dose mostly 46.1 µM), usual class: activators; 410,000 tested, 0.063% active; AID 1347071; note: potency is the fitted concentration of half-maximal effect; nearly all actives have a fitted effect of over 55% in size
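Yeast A-beta toxicity model in growth medium with pinned compounds, 48 h at 30 C; growth read as absorbance at 600 nm. Normalized to FeCl3/clioquinol equimolar mix (positive) and DMSO (negative).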
PTHR1 agonist: agonists of human PTHR1 parathyroid hormone receptor | Q03431 | HEK293 GP2 PTHR1 cells, GloSensor cAMP luminescence, 1 h | Potency, µM (top dose mostly 115 µM), for inactives: at the highest dose activation, most hits filed as activators | 410,000 tested, 0.075% active | AID 743266; note: potency is the fitted concentration of half-maximal effect; nearly all actives have a fitted effect of over 55% in size
Target sequence (Q03431 whole entry, looked up): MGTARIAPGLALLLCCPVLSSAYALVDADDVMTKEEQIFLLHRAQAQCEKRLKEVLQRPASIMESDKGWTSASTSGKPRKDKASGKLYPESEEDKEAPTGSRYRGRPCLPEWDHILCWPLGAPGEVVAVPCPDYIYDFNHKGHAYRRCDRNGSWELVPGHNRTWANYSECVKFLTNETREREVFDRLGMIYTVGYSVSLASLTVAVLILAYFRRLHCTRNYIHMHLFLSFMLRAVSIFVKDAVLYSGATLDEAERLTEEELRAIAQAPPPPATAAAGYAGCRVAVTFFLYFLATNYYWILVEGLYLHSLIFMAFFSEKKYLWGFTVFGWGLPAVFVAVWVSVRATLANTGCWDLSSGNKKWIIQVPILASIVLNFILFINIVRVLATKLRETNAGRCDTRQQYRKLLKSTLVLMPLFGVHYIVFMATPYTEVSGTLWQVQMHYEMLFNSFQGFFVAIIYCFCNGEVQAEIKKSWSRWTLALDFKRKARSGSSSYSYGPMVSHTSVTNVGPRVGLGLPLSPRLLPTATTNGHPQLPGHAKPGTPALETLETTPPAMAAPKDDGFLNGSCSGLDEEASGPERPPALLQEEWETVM
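HEK-293-derived GP2 cells expressing PTHR1 and a GloSensor cAMP reporter, 3,000/well, plated overnight, given luciferin plus IBMX (each 0.5 mM as added) for 1 h at 37 °C, then compound for 1 h at 37 °C. Luminescence was read after 15 min at room temperature.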
LDHA block: inhibitors of human lactate dehydrogenase A | P00338 | purified LDHA, NADH/diaphorase-resazurin fluorescence; active compounds read low | activity change, % (values are at about 110 or 230 µM) | AID 1347041 | 480,000 tested, 0.15% active; in the data active = activity change below about -30%; inconclusive = mostly about -25% to -30%;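 note: plate controls were DMSO wells for no effect and wells without enzyme for full effect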
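Resorufin fluorescence (ex540/em590), read at 0 and 20 min after diaphorase/resazurin addition, reports the NADH left after a 5 min room-temperature reaction of 2 nM human LDH5 with 0.06 mM NADH and 0.2 mM pyruvate.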
TDP43 rescue: TDP-43 toxicity inhibition in yeast. TDP-43 expressing yeast growth rescue, BacTiter-Glo, 24 h. Potency, µM (titrated, usually from 46.1 µM), without a hit: top-dose growth rescue (activation), hits mostly activators. 410,000 tested, 1.8% active; note: potency is the fitted concentration of half-maximal effect; % of control where 0% means no effect; nearly all actives have a fitted effect of over 50% in size
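In this qHTS, compounds that restore growth of yeast expressing TDP-43 appear as activators. Cells (OD600=0.02, galactose medium, raffinose-pregrown) are incubated with compound 24 hr at 30 deg C and growth is quantified by BacTiter-Glo.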
aSyn yeast inh: inhibitors of alpha-synuclein toxicity in yeast. Yeast expressing alpha-synuclein, growth rescue, BacTiter-Glo, 24 h. Potency, µM (top dose mostly 46.1 µM), for inactives: at the top dose growth rescue (activation), hits mostly activators. 370,000 tested, 0.14% active. AID 652106; note: potency is the fitted concentration of half-maximal effect; % of control where 0% means no effect; nearly all actives have a fitted effect of over 65% in size
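Galactose-induced alpha-syn yeast (OD600=0.02, raffinose-pregrown) + pinned cpd, 24 hr, 30 deg C; growth by BacTiter-Glo luminescence. Growth restoration scores as activation.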
* = called active by the depositor; i = inactive; ? = inconclusive; . = not tested or not shown; ! = a repeat was not active; [ ] = another dose, or the depositor's remark. Unless noted, calls come from the whole dose curve; as a rule, active = well fitted curve in the direction sought with a large enough effect; inconclusive = small, poorly fitted or top-dose-only effect, or another doubt; inactive = no such curve, though single readings can be large; an effect the other way counts as inactive or inconclusive.

SMILES	FUS suppressor	Abeta rescue	PTHR1 agonist	LDHA block	TDP43 rescue	aSyn yeast inh
O=C(CN1c2cccc3cccc(c23)S1(=O)=O)Nc1ccc(S(=O)(=O)N2CCCC2)cc1	.	.	.	21	.	.
Cc1ccccc1-c1noc(-c2ccccc2OCC(=O)Nc2ccccc2[N+](=O)[O-])n1	i	i	-2%	0	6%	.
O=C(Cc1c(Cl)cccc1Cl)Nc1ccncc1	i	i	4%	-12	-16%	2%
CCCN1C(=O)/C(=C/c2ccc(OCC(=O)OCC)cc2)NC1=S	22µM*	i	-28%	2	-10%	0%
CN(CC1COc2ccccc2O1)C(=O)CSc1ncnc2sccc12 (stereo not given)	?	i	-29%	-1	18µM*	10%[1.84 µM]
O=C(/C(Br)=C/Nc1ccc(Cl)cc1Cl)C(F)(F)F	.	.	.	1	.	.
O=C1c2ccccc2-c2onc3ccc(N4CCCC4)c1c23	?	i	-23%	12	-17%	-18%
CN1c2ccccc2-c2nc3ccccc3n2C1c1cccs1 (stereo not given)	i	i	-16%	-2	7.1µM*	-35%
Cc1nc(Cl)sc1C(=O)Nc1cccc(Cl)c1	i	i	-26%	-4	14µM*	16%
COC(=O)CNC(=O)c1cc(-c2cccs2)nc2ccccc12	.	.	.	1	.	.
CCOc1ccc(CCNC(=O)CCSCc2ccc(Cl)cc2)cc1OCC	i	i	-8%	1	21%	.
COc1ccccc1CNC(=O)Cn1ccc2ccc(Cl)cc21	.	.	.	2	.	.
CCc1ccc(OC(=O)CN2C(=O)c3ccccc3C2=O)cc1	i	i	i	-3	16µM*	12%
COC(=O)c1ccc2nc(-c3ccc(F)cc3)c(Cc3cccc(F)c3)n2c1	i	i	-50%	5	24%	0%
CSc1ccc(C2C(C#N)=C(N)Oc3c2ccc2ccccc32)cc1 (stereo not given)	.	.	.	12	.	.
COc1ccc2cc(C(=O)N3CCN(c4ccccc4O)CC3)c(C)nc2c1	.	.	.	5	.	.
CC(=O)c1ccccc1OCCn1nnc(-c2ccc(C)cc2)n1	i	i	-19%	-1	25µM*	12%
C=CCNc1nc(N)c([N+](=O)[O-])c(Nc2ccccc2OC)n1	i	i	11%	-13	16µM*	6%
CCOc1ccc(NC(=O)CCn2c(=O)c3cccn3c3cccnc32)cc1	i	i	-50%	-19	27%	.
CCN(C(=O)c1ccc(C(=O)OC)s1)C1CCCC1	.	.	.	2	.	.
O=C(CSc1n[nH]c(-c2ccccc2)n1)Nc1ccccc1C(F)(F)F	.	.	.	-5	.	.
CC1=C(C(=O)Nc2ccccc2)C(c2ccc(C(F)(F)F)cc2)n2ncnc2N1 (stereo not given)	.	.	.	10	.	.
CC1(C(=O)NS(=O)(=O)c2cccc(C#N)c2)CCN1C(=O)C1(c2ccc(Cl)cc2)CCC1 (stereo not given)	i	i	-52%	0	8%	28µM*
COc1ccccc1CC(=O)Nc1ccc2nc(Nc3cccc(C(F)(F)F)c3)cc(C)c2c1	?	i	-5%	-6	13µM*	.
CCCCCCCCCCn1cc(C(C)=O)c(=O)[nH]c1=O	i	i	i	-5	10%	5%
SMILES	FUS suppressor	Abeta rescue	PTHR1 agonist	LDHA block	TDP43 rescue	aSyn yeast inh
Cc1cccc(C)c1OCCCOc1ccccc1/C=N/NC(=O)c1cccc(Cl)c1	.	.	.	3	.	.
COc1ccccc1CC(=O)Nc1nc(-c2ccc(F)c(F)c2)cs1	i	i	-25%	-6	18µM*	-7%
Cc1c(C(=O)NCc2ccc(Cl)cc2)oc2ccc3c(c12)C(=O)CC(C)(C)O3	i	i	-40%	-7	15%	.
O=C(Nc1ccc2c(c1)C(=O)N(c1ccccc1)C2=O)C1CCCO1 (stereo not given)	i	i	-1%[57.5 µM]	-4	13µM*	-8%
O=C(NCc1cccc(Cl)c1)c1ccc(-c2cccnc2)c2ccoc12	i	i	i	-18	35µM*	3%
FC(F)(F)c1ccc(/C=N/Nc2ccc(Cl)c(Cl)c2)cc1	.	.	.	-18	.	.
OC(c1cccc(Cl)c1)c1nc(/C=C/c2ccccc2)cs1 (stereo not given)	i	i	-7%	-4	8.9µM*	-14%
CCC(C)Sc1ccc([C@@H]2[C@@H]3C(=O)N(CC)C(=O)[C@@H]3[C@]3(C(=O)OC)CCCCN23)cc1OC (stereo not given in full)	?	i	i	6	35µM*	15%
CCCCCn1nc(C(=O)N2CCN(c3ccc(C(C)=O)cc3)CC2)c2ccccc2c1=O	.	.	.	2	.	.
CCCc1cc(=O)[nH]c(-n2[nH]c3c(c2=O)CCCC3)n1	i	?	-21%	11	-19%	25µM*
Cc1ccccc1Cn1ccc(-c2ccc3c(c2)OCO3)n1	i	i	-11%[57.5 µM]	2	18µM*	-8%
CNC(=O)c1cccnc1Nc1cccc(C(F)(F)F)c1	i	i	-33%	0	18µM*	-15%
Cc1cccc(N2CCN(C(=O)COc3ccc4c(c3)CCC4)CC2)c1C	.	i	-9%	0	20%	8%
O=C(/C=C/c1ccc(Cl)cc1)c1ccc(N2CCOCC2)cc1	.	.	.	-2	.	.
CCOC(=O)c1ccccc1NC(=O)CCc1nc(-c2ccc(C)cc2)no1	i	i	i	2	5%	.
Cc1ccc2nc(-c3cccc(Br)c3)cc(C(=O)NC3=NCCS3)c2c1	i	i	-25%	-1	20µM*	-26%
Cc1ccccc1CSCCNC(=O)COc1ccc(Cl)cc1	i	i	i	0	11µM*	27%
Cc1cccc(OCC(=O)Nc2ccc3nc(C)sc3c2)c1	i	i	-11%	-7	2.5µM*	-39%
Cc1nnc(N2C(=O)c3cccc4c([N+](=O)[O-])ccc(c34)C2=O)s1	i	i	-42%	11	13µM*	-2%
NS(=O)(=O)c1ccc(N/N=C/c2cccc(C(F)(F)F)c2)c([N+](=O)[O-])c1	.	.	.	8	.	.
O=C(Cc1cnn(-c2ccccc2)c1)c1ccc(O)c(O)c1O	.	?	-28%	34	35µM*	?
CC(NC(=O)OCc1ccccc1)C(=O)Oc1cc2oc(=O)cc(-c3ccccc3)c2cc1Cl (stereo not given)	i	i	-1%	4	6.3µM*	3%
CCc1ccc(CC)c(-c2csc(N)n2)c1	.	.	.	10	.	.
O=C(CN1CCN(c2nccs2)CC1)NCc1ccc(F)cc1	.	.	.	0	.	.
CCCc1cc(N2CCN(c3ccccc3)CC2)n2cnnc2n1	i	i	-25%	6	20µM*	.
COc1ccc(-c2nc3ccccc3n2Cc2ccc(Cl)cc2)cc1	i	i	i	3	22µM*	.
